This is a sample that favours compounds with a hit; in the whole collection about 2.3% have one here.
FUS suppressor: FUS proteinopathy suppression in yeast | S. cerevisiae FUS-expressing, growth rescue, OD600, 24 h | Potency, µM (series often up to 76.6 µM), usual class: activators | 390,000 tested, 0.24% active; note: nearly all actives have a fitted effect of over 55% in size
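S. cerevisiae expressing FUS from galactose induction served as the toxicity model. Growth after 24hr at 30C, read as absorbance at 600 nm, indicates suppression of toxicity; compounds dosed at several concentrations.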
TDP43 rescue: TDP-43 toxicity inhibition in yeast | 410,000 tested, 1.8% active | AID 652104 | Potency, µM (titrated, usually from 46.1 µM), hits mostly activators | TDP-43 expressing yeast growth rescue, BacTiter-Glo, 24 h; note: nearly all actives have a fitted effect of over 50% in size
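Readout is BacTiter-Glo luminescence of cell growth, so inhibitors register as activators. TDP-43-expressing yeast at OD600=0.02 in galactose medium, after raffinose pregrowth to mid-log, were incubated with compound for 24 hr at 30 deg C.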
aSyn rescue: rescues yeast growth from alpha-synuclein toxicity | Yeast expressing alpha-synuclein, growth rescue, BacTiter-Glo, 24 h | Potency, µM (doses to about 46.1 µM), most hits filed as activators | 370,000 tested, 0.14% active | AID 652106; note: nearly all actives have a fitted effect of over 65% in size
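Galactose-induced alpha-syn yeast (OD600=0.02, raffinose-pregrown) + pinned cpd, 24 hr, 30 deg C; growth by BacTiter-Glo luminescence. Growth restoration scores as activation.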
Akt phos inh: Akt phosphorylation inhibition; Neuro2A IGF-stimulated pAkt S473 HTRF, 20 min; active compounds read low; activity change, % for hits at 50 µM; 360,000 tested, 0.32% active; AID 651550; in the data active = activity change below about -80%; inconclusive = mostly about -51% to -80%
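Neuro2A cells in DMEM with 0.5% FBS, overnight at 37 deg C, given compound at single 50 µM final, then IGF (6 nM final) for 20 min at 37 deg C. Lysed; phospho-Akt Ser473 by HTRF after 24 h, 665/615 ratio.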
Abeta yeast res: compounds reversing amyloid beta toxicity in yeast; yeast expressing A-beta42, growth rescue, OD600, 48 h; response scale: 0% DMSO, 100% iron-clioquinol control; Potency, µM (highest dose often 46.1 µM), hits mostly activators; 410,000 tested, 0.063% active; AID 1347071; note: nearly all actives have a fitted effect of over 55% in size
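Growth rescue measured by 600 nm absorbance after 48 h yeast culture at 30 C with compound. Values normalized between DMSO and an equimolar ferric chloride plus clioquinol control.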
Of the large screens only hits and unclear results are named; the others gave an inactive call. Unless noted, calls come from the whole dose curve; as a rule, active = well fitted curve in the direction sought with a large enough effect; inconclusive = small, poorly fitted or top-dose-only effect, or another doubt; inactive = no such curve, though single readings can be large; an effect the other way counts as inactive or inconclusive.

O=C(O)COc1ccccc1	none
C[C@@H]1CC[C@H]2[C@@H](C)C(=O)O[C@@H]3O[C@@]4(C)CC[C@@H]1[C@]32OO4	TDP43 rescue 4.5µM
CCOC(=O)c1c(-n2c(C)cc(C=C3C(=O)NC(=S)NC3=O)c2C)sc2c1CCCC2	TDP43 rescue 18µM
CCOC(=O)[C@]12Cc3ccccc3[C@H]1N(C)C(=O)c1cc(OC)ccc12	TDP43 rescue 35.5µM
COc1ccc(NC(=S)N2Cc3ccccc3-n3nncc3C2)c(OC)c1	TDP43 rescue inconclusive
CCOC(=O)c1c(NC(NC(=O)CF)C(Cl)(Cl)Cl)sc2c1CCCC2 (configuration not stated)	TDP43 rescue 22.4µM
Cc1ccc(-n2c(O)c(C=NCCN3CCOCC3)c(=O)[nH]c2=O)cc1	Akt phos inh -128%
O=C(COc1ccc(Cl)cc1)N1CCN(Cc2ccccc2)CC1	none
O=C(Nc1cccc(C(F)(F)F)c1)C1CCCN1S(=O)(=O)c1cccc2nsnc12 (configuration not stated)	TDP43 rescue inconclusive (no result: aSyn rescue, Akt phos inh)
Cn1c(C(=O)NCCOc2ccccc2Cl)cc(=O)n(C)c1=O	none
CN1CCc2nc3ccc(F)cc3c(C(N)=O)c2C1	Akt phos inh -99.4%
Cc1nc2cc([N+](=O)[O-])ccc2c(=O)n1-c1ccccc1[N+](=O)[O-]	TDP43 rescue 15.8µM
Cc1cc(/C=C/c2ccnc3ccccc23)ccc1N(CCCl)CCCl	none (no result: FUS suppressor, TDP43 rescue, Akt phos inh, Abeta yeast res)
O=C(NC1CCCCCC1)c1ccc[nH]c1=S	TDP43 rescue inconclusive
O=P(Nc1cccc(F)c1)(Oc1ccccc1F)Oc1ccccc1F	aSyn rescue 17.8µM, Abeta yeast res inconclusive
Cc1ccc(Cn2nnnc2CN2CCC(n3nnc4cc(C)ccc43)CC2)cc1	TDP43 rescue 20µM
COc1ccccc1N1CCN(C(=O)c2cc3c(-c4ccccc4F)nn(C)c3s2)CC1	FUS suppressor 18µM, TDP43 rescue 16µM (no result: aSyn rescue, Akt phos inh)
CCN(CC)P(=O)(Nc1ccc([N+](=O)[O-])cc1)c1c(C)nn(CCC#N)c1NC(=O)c1ccc(Cl)cc1Cl (configuration not stated)	none
C[C@H]1COC(=O)[C@@H](Cc2ccc(F)cc2)CC/C=C/C[C@H](CC(=O)N(CCO)Cc2ccccc2)C(=O)N1	aSyn rescue inconclusive
O=c1c2ccccc2nc(-c2cccs2)n1-c1ccccc1	none
COC(=O)C1=C(c2ccccc2OCc2ccccc2)C[C@@H]2CC[C@H]1N2C(=O)NCc1ccc([N+](=O)[O-])cc1	FUS suppressor 28µM
O=S(=O)(c1cccc2ccccc12)N1Cc2ccccc2-n2nncc2C1	TDP43 rescue 20µM
Cc1ccccc1-c1ccc2n1Cc1cnnn1-c1ccccc1-2	TDP43 rescue 12.6µM
COc1cc2nc(N3CCCN(C)CC3)nc(N(C)C3CCN(C)CC3)c2cc1OC	none (no result: FUS suppressor, TDP43 rescue, Akt phos inh, Abeta yeast res)
COc1ccc(-c2coc3c(C(=O)Nc4cc(OC)c(OC)c(OC)c4)cccc23)c(C)c1	TDP43 rescue inconclusive
Nc1c(C(=O)OC2CCCCC2)c2nc3ccccc3nc2n1CC1CCCO1 (configuration not stated)	TDP43 rescue 28.2µM
O=c1[nH]c(=O)n(Cc2ccc(F)cc2)c(O)c1C=Nc1ccc(Cl)cc1	none
NC(CCc1ccccc1)c1csc(NC(=O)Nc2ccccc2Oc2ccccc2)n1 (configuration not stated)	FUS suppressor inconclusive
c1ccc(N2CCN(c3ncnc4c3nc3n4CCCCC3)CC2)cc1	TDP43 rescue 14µM (no result: aSyn rescue, Akt phos inh)
O=C(NC1CCCCC1)N1Cc2cc(-c3ccccc3)ccc2-n2nncc2C1	TDP43 rescue 20µM
CCOC(=O)[C@]12Cc3c(cc(OC)c(OC)c3OC)[C@H]1N(C)C(=O)c1cc(OC)ccc12	TDP43 rescue 17.8µM
O=C(Oc1ccc([N+](=O)[O-])cc1)N1CCN(/[N+]([O-])=N/Oc2ccc([N+](=O)[O-])cc2[N+](=O)[O-])CC1	none (no result: FUS suppressor, TDP43 rescue, Akt phos inh, Abeta yeast res)
O=C(Nc1nccs1)C(Cl)(Cl)Cl	none
CCC(=O)Nc1ccc(C(=O)OCc2ccccc2Cl)cc1	TDP43 rescue inconclusive (no result: FUS suppressor)
COC(=O)C1=C(c2cccc(OCc3ccccc3)c2)C[C@@H]2CC[C@H]1N2C(=O)NCCOc1ccc(OC)cc1	FUS suppressor inconclusive
O=S(=O)(c1ccc(Cl)cc1)N1Cc2cc(Br)ccc2-n2nncc2C1	TDP43 rescue 20µM
CC(=O)OCC1=C(C(=O)O)N2C(=O)[C@@H](NC(=O)CCC[C@@H](N)C(=O)O)[C@H]2SC1	none (no result: FUS suppressor, TDP43 rescue, Akt phos inh, Abeta yeast res)
COc1cc(Cn2c(=O)oc3ccc(C)cc32)ccc1OC(C)C	TDP43 rescue 35µM
COC(=O)C1=C(c2ccc(OC(F)(F)F)cc2)C[C@@H]2CC[C@H]1N2C(=O)NCCNC(C)=O	none
COc1ccccc1C(=O)Nc1nnc(-c2ccc(Cl)cc2)o1	TDP43 rescue 12.6µM
Cn1ncc2c(NCc3ccc(Cl)cc3)ncnc21	TDP43 rescue inconclusive (no result: aSyn rescue, Akt phos inh)
Cc1csc2nc(COC(=O)c3ccccc3NC(=O)c3ccc(F)cc3)cc(=O)n12	TDP43 rescue inconclusive (no result: aSyn rescue, Akt phos inh)
O=[N+]([O-])c1ccc2c(c1)Cc1cc(O)ccc1-2	TDP43 rescue 3.55µM (no result: FUS suppressor)
COc1ccc(CCNC(=O)c2cnc3sc(N4CCCCCC4)nn3c2=O)cc1	TDP43 rescue inconclusive (no result: aSyn rescue, Akt phos inh)
COC(=O)C1=C(c2ccc(OC)c(OC)c2)C[C@@H]2CC[C@H]1N2C(=O)N1CCC(C)CC1	none
CCCc1cc(N2CCN(c3ccc(OC)cc3)CC2)n2cnnc2n1	TDP43 rescue inconclusive (no result: aSyn rescue, Akt phos inh)
Nc1cccc(N=Cc2c(O)n(Cc3ccc(F)cc3)c(=O)[nH]c2=O)c1	FUS suppressor 11.2µM
CCC(=NCCCn1ccnc1)c1c(O)n(Cc2ccccc2)c(=O)[nH]c1=O	TDP43 rescue 31.6µM
Brc1c(Br)c(Br)c2n[nH]nc2c1Br	none (no result: FUS suppressor, TDP43 rescue, Akt phos inh, Abeta yeast res)
C[C@H](CCC(=O)O)[C@H]1CC[C@H]2[C@@H]3CC[C@@H]4C[C@H](O)CC[C@]4(C)[C@H]3CC[C@]12C	aSyn rescue 5µM
C[C@]12C[C@@H](O)[C@H](O)CC1=CCC1C2CC[C@]2(C)C(=O)CCC12 (some centres not stated)	none
C[Se]C[C@H](N)C(=O)O	none (no result: FUS suppressor, TDP43 rescue, Akt phos inh, Abeta yeast res)
C[C@@H]1CCC2[C@@H](C)C(=O)O[C@@H]3OC4(C)CCC1[C@@]23OO4 (some centres not stated)	TDP43 rescue 7.9µM
C=CCOC(Cn1ccnc1)c1ccc(Cl)cc1Cl (configuration not stated)	TDP43 rescue 11µM, aSyn rescue inconclusive
CC(=O)[C@H]1CC[C@H]2[C@@H]3CCC4=CC(=O)CC[C@]4(C)[C@H]3CC[C@]12C	TDP43 rescue 35µM
COC(=O)C1=C(c2cccc3c2S(=O)(=O)c2ccccc2-3)C[C@@H]2CC[C@H]1N2C(=O)N1CCc2cc(OC)c(OC)cc2C1	FUS suppressor 20µM, TDP43 rescue inconclusive
Cc1cc([C@@H]2CCCN2C)on1	none (no result: FUS suppressor, TDP43 rescue, Akt phos inh, Abeta yeast res)
COc1ccccc1NC(=O)Oc1cccc(OC(=O)c2ccccc2)c1	TDP43 rescue inconclusive

Screens: PubChem BioAssay, National Center for Advancing Translational Sciences (NCATS)
